Assay results: PubChem BioAssay (NCI)
The panel holds about 79,000 compounds, 15% with a hit somewhere; the sample as a whole holds those more often. Rule as the data show it: active = growth inhibition above about 70%; inactive = the rest.

Columns and labels:
[1] = NCI Yeast Anticancer Drug Screen. Data for the rad50 strain (AID 155);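 also: 0% = growth of vehicle-only cultures of the same strain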; conditions: S. cerevisiae rad50 strain growth inhibition; at 50.0 µM; stronger effect = higher value
Outline: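 Vehicle-treated cultures provide the reference for the growth inhibition reported for compound-exposed, repair-deficient yeast.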

[2] = NCI Yeast Anticancer Drug Screen. Data for the mec2-1 strain (AID 157); conditions: S. cerevisiae mec2-1 strain, at 50.0 µM, stronger effect = higher value
Outline: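 Vehicle-treated cultures served as reference for growth inhibition of compound-exposed mec2-1 yeast.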

[3] = NCI Yeast Anticancer Drug Screen. Data for the sgs1 mgt1 strain (AID 161);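 also: 0% = growth of cultures given vehicle only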; conditions: S. cerevisiae sgs1 mgt1 strain, at 50.0 µM, stronger effect = higher value
Outline: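 Genetically altered yeast, compound exposure, growth inhibition relative to vehicle.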

[4] = NCI Yeast Anticancer Drug Screen. Data for the cln2 rad14 strain (AID 165);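 also: 0% = growth equal to vehicle treated cultures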; conditions: S. cerevisiae cln2 rad14 strain, at 50.0 µM, stronger effect = higher value
Outline: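 Each compound was tested on cln2 rad14 yeast. Inhibition of growth was calculated against vehicle-exposed controls.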

[5] = NCI Yeast Anticancer Drug Screen. Data for the bub3 strain (AID 167); conditions: S. cerevisiae bub3 mutant strain, at 50.0 µM, stronger effect = higher value
Outline: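 Mutant yeast screening strain plus compound; vehicle-treated cultures serve as the 0% inhibition reference.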

[6] = NCI Yeast Anticancer Drug Screen. Data for the mlh1 rad18 strain (AID 175); conditions: S. cerevisiae mlh1 rad18 strain growth inhibition; at 50.0 µM; stronger effect = higher value
Outline: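 Vehicle-treated cultures served as the reference for growth inhibition in a yeast strain carrying DNA damage repair alterations exposed to each compound.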

Measured: growth inhibition

CC1(C)COCN1COCCOCN1COCC1(C)C
inactive: [1] 10.2% | [2] -18% | [3] -1.55% | [4] 7.05% | [5] -25.9% | [6] -56.6%

C=CCNC(=O)C(=O)NCC=C
inactive: [1] 3.65% | [2] -16.2% | [3] -11.2% | [4] -24.6% | [5] -8.25% | [6] 2.1%

C[S+](C)CC(=O)c1ccccc1O
inactive: [1] -2.55% | [2] -9.7% | [3] 2.2% | [4] -62.4% | [5] 3.4% | [6] -0.6%

CCCCC(C(=O)O)C(=O)O
inactive: [1] -15.3% | [2] -13.4% | [3] -21.8% | [4] 1.1% | [5] -2.05% | [6] -18.4%

COC(=O)c1nc(N)nc(C(=O)OC)c1C(=O)c1c(C)[nH]c2ccccc12
inactive: [1] -9.85% | [2] -20% | [3] -36.9% | [4] -30.1% | [5] -28.4% | [6] -25.6%

CN1C(C(=O)O)CCC1C(=O)O (stereo unspecified)
inactive: [1] -1.2% | [2] 7.6% | [3] 6.55% | [4] -31.8% | [5] -0.4% | [6] 2%

CCCCCCCC/C=C\CCCCCCCC(=O)N(CCOC(=O)CCC(=O)OCCN(C(=O)CCCCCCC/C=C\CCCCCCCC)C1CCCCC1)C1CCCCC1
inactive: [1] -5.15% | [2] -9.25% | [3] -17.4% | [4] -3.2% | [5] -4.25% | [6] 16.8%

S=C(N1CCN(c2cccc(Cl)c2)CC1)N1CCN(c2cccc(Cl)c2)CC1
inactive: [1] -7.4% | [2] 13.7% | [3] 23% | [4] 9.6% | [5] 2.1% | [6] 12.7%

O=C(Nc1ccc(Cl)cc1Cl)C1C(=O)C(=O)N(c2ccc(Cl)cc2Cl)C1=O (stereo unspecified)
inactive: [1] 10.8% | [2] -10.1% | [3] -1.35% | [4] 26% | [5] 0.8% | [6] 14.4%

CC1OC(CO)C2OC(C)OCC2O1 (stereo unspecified)
inactive: [1] -14.2% | [2] -13.9% | [3] -12.8% | [4] -18.1% | [5] 5.75% | [6] 3.95%

CC(=O)NC(C=O)OCC=O (stereo unspecified)
inactive: [1] 0% | [2] 17.9% | [3] -22.3% | [4] 0.55% | [5] -29.1% | [6] -46.9%

CC(C)(C)c1ccc(OCCOCCCl)c(Cl)c1
inactive: [1] 17.1% | [2] 15.4% | [3] 14.6% | [4] -19.9% | [5] 8.65% | [6] 15.2%

C1=CC2CCC1C1CSCC21 (stereo unspecified)
inactive: [1] -3.15% | [2] -11.6% | [3] -8.95% | [4] -33.8% | [5] -3.45% | [6] -12.7%

COc1ccc(C(CC(=O)O)c2ccc(OC)c(OC)c2)c(OC)c1 (stereo unspecified)
inactive: [1] 3.4% | [2] -1.25% | [3] -6.65% | [4] -59.9% | [5] -1.6% | [6] 5.15%

CC1CCN(C(=O)Nc2ccccc2)CC1
inactive: [1] -7.1% | [2] -17.2% | [3] 4.9% | [4] -51.3% | [5] -6.05% | [6] -10.7%

CCC1(CC)CC(=O)NC1=O
inactive: [1] -4.95% | [2] -11.6% | [3] -40.5% | [4] 1.5% | [5] -26% | [6] -11.1%

Cc1cc2c(c3c1c(=O)c1ccccc1n3C)C=CC(C)(C)O2
inactive: [1] -5.05% | [2] -0.2% | [3] 9.95% | [4] 3.35% | [5] 14.4% | [6] -8.9%

O=C(O)c1cc(C(=O)O)nc(C(=O)O)c1
inactive: [1] -23.9% | [2] -12.1% | [3] -16.1% | [4] -29.9% | [5] 5.7% | [6] -0.6%

CCn1c2ccccc2c2cc(/C=N/N=C/c3ccc4c(c3)c3ccccc3n4CC)ccc21
inactive: [1] -17.8% | [2] 5.15% | [3] -11.6% | [4] -13.7% | [5] -1.8% | [6] -18.9%

Cc1ccc(C2SCC(=O)N2c2ccc(-c3ccc(-n4c(-c5ccccc5)nc5ccccc5c4=O)cc3)cc2)cc1 (stereo unspecified)
inactive: [1] 14% | [2] 6% | [3] 33% | [4] -0.45% | [5] 45.8% | [6] 55.8%

O=c1/c(=C2\Cc3cccc4cccc2c34)c2cccc3cccc1c32
inactive: [1] -9.7% | [2] -10.8% | [3] 10.1% | [4] -1.45% | [5] 18.7% | [6] -15.2%

CCOC(=O)COc1cc2c(cc1C(C)c1cc(OC)c(OC)c(OC)c1)OCO2 (stereo unspecified)
inactive: [1] 34.6% | [2] 2.2% | [3] 10.3% | [4] 18.1% | [5] 34% | [6] 10.9%

CC[N+](C)(C)CC(O)(O)C(F)F
inactive: [1] -28.1% | [2] -32.7% | [3] -17.1% | [4] 2.25% | [5] -26.8% | [6] -16.2%

CC1=CC2=NCC(O)CN2C=C1 (stereo unspecified)
inactive: [1] -4.2% | [2] 28.6% | [3] 9.25% | [4] 12.8% | [5] 14.4% | [6] 2.2%

CCCCNC(=O)NC1CC(OC2CC(O)(C(C)=O)Cc3c(O)c4c(c(O)c32)C(=O)c2c(OC)cccc2C4=O)OC(C)C1O (stereo unspecified)
inactive: [1] 30.2% | [2] 14.9% | [3] 22.9% | [4] 0.8% | [5] 1.25% | [6] 29.9%

O=C(Nc1cccc2ccccc12)OCCBr
inactive: [1] 6.85% | [2] -9.95% | [3] 3.25% | [4] 7% | [5] -10.2% | [6] -7.4%

Nc1nnnn1NC(=O)NCCCl
inactive: [1] -43.7% | [2] -38.7% | [3] -35.9% | [4] -18.4% | [5] -27.4% | [6] -26.5%

C=C1C(=O)OC2/C=C(\C)C(=O)CC3OC(C)(C)OC3(C)CC(OC(=O)/C(C)=C/C)C12 (stereo unspecified)
inactive: [1] 15.4% | [2] -14% | [3] 16.6% | [4] 9.6% | [5] -16.2% | [6] -30.6%

Cc1ccc(NC(=O)CCC(=O)C(C)C(=O)c2ccccc2)cc1C (stereo unspecified)
inactive: [1] -72.1% | [2] -7.6% | [3] -14.3% | [4] -55.7% | [5] -12.8% | [6] -9.4%

O=c1c2cc3ccccc3cc2c(=O)n2n1CC(O)C(Br)C2 (stereo unspecified)
inactive: [1] 64.7% | [2] 20.9% | [3] 36.5% | [4] -28.6% | [5] -3.2% | [6] 17.7%

CC(=O)OCC1OC(n2c(C)c(C(C)=O)c(-c3cccc4ccccc34)c(C#N)c2=S)C(OC(C)=O)C(OC(C)=O)C1OC(C)=O (stereo unspecified)
inactive: [1] 25.1% | [2] 22.4% | [3] 48% | [4] 22.1% | [5] 32.3% | [6] 33.9%

Cc1ccc(C)[nH]1
inactive: [1] -2.85% | [2] 7.35% | [3] -8.45% | [4] 53.2% | [5] -4.4% | [6] 18.1%

Cc1ccc(C2OC(=O)C(=O)C2=O)cc1 (stereo unspecified)
inactive: [1] -35.9% | [2] -21.4% | [3] -23.2% | [4] -21.6% | [5] -32% | [6] -3.35%

Cc1ccc(S(=O)(=O)OCC2C(COS(=O)(=O)c3ccc(C)cc3)C3CCC2C2C3C3C2C2(C)C(=O)C3(C)C(c3ccccc3)=C2c2ccccc2)cc1 (stereo unspecified)
inactive: [1] 0.35% | [2] -5.2% | [3] 4.2% | [4] -5.7% | [5] -5.5% | [6] 12.3%

Nc1ncccc1C(=O)O
inactive: [1] 2.55% | [2] -1.05% | [3] -2.8% | [4] -12.1% | [5] -0.35% | [6] -3.05%

CSSC(SC)SC
inactive: [1] 31.9% | [2] -7.85% | [3] 13.6% | [4] -21.1% | [5] -11.6% | [6] 29.6%

CNC(=O)C(c1ccccc1)C(F)(F)F (stereo unspecified)
inactive: [1] 8.1% | [2] 3.9% | [3] -6.7% | [4] -12.4% | [5] 10.3% | [6] 4.3%

S=C(SC1C=CCC1)N1CCOCC1 (stereo unspecified)
inactive: [1] 15.7% | [2] -2.8% | [3] 13.5% | [4] -41.8% | [5] 10.1% | [6] -13.6%

Cc1csc(-n2nc(C)cc2C)n1
inactive: [1] -5.35% | [2] -23.1% | [3] -37.2% | [4] 6.75% | [5] -30.9% | [6] -6.05%

CC1=C(C(=O)Nc2ccccc2C)C(c2ccccc2C)C(C(=O)Nc2ccccc2C)=C(C)N1
inactive: [1] 67.2% | [2] 62.6% | [3] 51.8% | [4] 27.3% | [5] 64.3% | [6] 57.7%

OC1CCC(C#CC#CC2CCC(O)CC2)CC1 (stereo unspecified)
inactive: [1] 2.05% | [2] -34.2% | [3] 3.05% | [4] 2.25% | [5] -23.7% | [6] -1.7%
